From PubChem
This is a sample that favours compounds with a hit; in the whole collection about 21% have one here.
Shiga inhibitor: A qHTS for Small Molecule Inhibitors of Shiga Toxin; Vero cells, Shiga toxin protein synthesis inhibition reporter; AID 2315, 2010; 290,000 compounds, 9.2% hits; inhibition, % at 38.7 µM; in the data active means inhibition mostly above about 28%, no sharp cut-off; inactive means mostly below about 43%; further: 0% is about no effect
Pf growth 48h: Primary qHTS for delayed death inhibitors of the malarial parasite plastid, 48 hour incubation; P. falciparum luciferase growth in erythrocytes, 48 h; Potency, µM (titrated, usually from 28.7 µM), without a hit: top-dose activity change, negative = inhibition, hits mostly inhibitors; 310,000 compounds, 5.9% hits; further: potency means the concentration at half of the fitted maximal effect; on the % scale 0 is the no-effect control and ±100 the full control effect
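Erythrocytes infected with P. falciparum carrying an integrated firefly luciferase reporter (2% hematocrit, 0.1% parasitemia final) were exposed to compounds in RPMI 1640 with 0.5% Albumax at 37 C, 5% CO2. Growth inhibition was scored as reduced luminescence.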
HCV inhibitor: qHTS Assay for Inhibitors of Hepatitis C Virus (HCV); 340,000 compounds, 3.4% hits; Huh7.5.1 HCVcc-Cre infection, luciferase reporter, 44 h; Potency, µM (highest dose often 41.8 µM), for inactives: top-dose activity change, negative = inhibition, hits mostly inhibitors; further: potency means the concentration at half of the fitted maximal effect; on the % scale 0 is the no-effect control and ±100 the full control effect
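HCVcc-Cre virus at an moi near 0.5 was added right after compound to cells cultured 4 h from seeding (1,000 cells/well). Luciferase activity was determined 44 h later, 15 min after substrate addition at RT.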
Pf growth 96h: Primary qHTS for delayed death inhibitors of the malarial parasite plastid, 96 hour incubation; P. falciparum luciferase reporter growth, 96 h; Potency, µM (top dose mostly 28.7 µM), inactives show at the highest dose activity change, negative = inhibition, most hits filed as inhibitors; 320,000 compounds, 6.9% hits; AID 504834, 2011; further: potency means the concentration at half of the fitted maximal effect; on the % scale 0 is the no-effect control and ±100 the full control effect
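Two-generation exposure (96 h) targets delayed-death phenotype. Reporter parasites carrying integrated firefly luciferase, in red cells at 2% hematocrit and 0.05% parasitemia final, kept at 37 C, 5% CO2; luminescence loss indicates inhibition.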
HCMV antiviral: qHTS Assay for inhibitors of the human cytomegalovirus (HCMV). HFF cells, HCMV-luciferase reporter, 72 h; active compounds read low. AID 1259415, 2018. activity change, negative = inhibition, % at 57.5 µM. 410,000 compounds, 4.5% hits; in the data active means activity change below about -60%; inconclusive means no clear call, values can overlap the other calls; inactive means above about -39%; further: on the % scale 0 is the no-effect control and ±100 the full control effect
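After 16 h attachment at 37C, HFF cells received test compound and HCMV-luciferase (1 PFU/cell); reporter luminescence read 72 h later, data normalized against buffer-only and known inhibitor Salinomycin.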
Cycloheximide cs: Cycloheximide Counterscreen for Small Molecule Inhibitors of Shiga Toxin; cell reporter, cycloheximide protein synthesis inhibition counterscreen; max response, %; AID 2314, 2010; 300,000 compounds, 12% hits; in the data active means max response mostly above about 13%, no sharp cut-off; inactive means mostly below about 14%; further: read at 38.3 µM for the half of the compounds with a filed dose; 0% is about no effect
The depositor's hits bear a star; i = inactive; ? = inconclusive; · = not tested or not shown. Unless noted, the call rests on the fitted dose curve; in most records, active means well fitted inhibition curve with a large enough effect; inconclusive means small, poorly fitted or top-dose-only effect, or another doubt; inactive means no such curve, though single readings can be large or run the other way.

SMILES	Shiga inhibitor	Pf growth 48h	HCV inhibitor	Pf growth 96h	HCMV antiviral	Cycloheximide cs
CCCC(C(=O)NCc1cccc(Cl)c1)N1Cc2ccccc2C1=O (stereo not given)	·	·	·	·	-4	·
COc1cc(C2c3c(oc4ccc(C)cc4c3=O)C(=O)N2Cc2ccccc2)ccc1O (stereo not given)	·	·	·	·	15	·
COc1ccc(S(=O)(=O)N2CCCC(C(=O)NCc3ccc(F)cc3)C2)cc1 (stereo not given)	13	1%	-26%	2%	-12	-6
Cc1nc2ccc(NC(=O)c3ccc4ccccc4n3)cc2s1	102*	70%	?	132%	31	28*
COc1cc(CNc2ncnc3c2ncn3[C@H]2CN(CCc3ccccc3)C[C@@H](CO)O2)cc(OC)c1OC	·	·	·	·	-9	·
Cc1ccc(NC(=O)Cn2ncc3ccccc32)c(Cl)c1	55*	-7%	-11%	15%	8	52*
CCCn1c(Cc2ccccc2)nnc1SC(C)C(=O)NC1CC1 (stereo not given)	·	?	-3%	-4%	-10	·
Cn1ccsc1=NC(=O)c1ccc(Cl)cc1	113*	90%	14%	56%	38	39*
CC(C)(C)c1ccc(C(=O)N/C(=C\c2cccs2)C(=O)N2CCOCC2)cc1	-12	-1%	15%	-2%	?	-5
CCOC(=O)C1CCCN(C(=O)c2ccc3c(c2)N(Cc2ccccc2)C(=O)c2ccccc2S3=O)C1 (stereo not given)	-12	?	-2%	-10%	-35	3
CC(C)Oc1ccccc1C1CC(=O)Nc2cc3c(cc21)OCCO3 (stereo not given)	-6	?	?	·	-103*	2
C=Cc1ccc(Cn2c(C(=O)O)c(CNCc3cc(Br)ccc3OC)c3ccc(C)cc32)cc1	·	·	·	·	13	·
Cc1ccc(-n2ncc(C(=O)N3CCCCC3)c2C2CCN(C(=O)OC(C)(C)C)CC2)c(C)c1	·	·	·	·	-9	·
Cc1ccccc1OCCC(=O)OCC(=O)NC1CC1	·	-4%	1%	-5%	-29	·
COCC(C)n1c(C)cc(C(=O)COC(=O)c2cccn2C)c1C (stereo not given)	·	·	?	·	-76*	·
O=Cc1c(NCc2ccco2)nc2ccccn2c1=O	24	41%	4%	5%	9	16*
CCn1c(SCC(=O)Nc2ccc(OC)cc2)nc2nc3c(cc2c1=O)COC(C)(C)C3	-7	?	?	?	?	1
COC(=O)c1[nH]c2ccc(Cl)cc2c1NC(=O)CCN1CCN(C2CCCCC2)CC1	-8	12µM*	?	3.7µM*	5	16
Nc1nc(N)nc(-c2cc(Cl)ccc2Cl)n1	-8	-5%	16%	8.5µM*	11	4
O=C1Cc2cc(S(=O)(=O)Nc3cccc([N+](=O)[O-])c3)cc3c2N1CCC3	-15	-16%	?	6.6µM*	?	1
CC(=O)Nc1ccc2oc(-c3ccccc3)nc2c1	93*	i	-3%	-16%	77	41*
Cc1ccc(NC(=O)c2ccc(NCCN)c([N+](=O)[O-])c2)cc1Cl	22	4.1µM*	14µM*	7%	-82*	4
CCC(C)N(C(=O)COc1ccccc1C(=O)NCc1ccccc1)C1CCS(=O)(=O)C1 (stereo not given)	-12	?	?	9.3µM*	-24	-4
CCOc1ccccc1NC(=O)c1cccc2ccccc12	·	17%	?	?	-32	2
CCOc1ccc(CCN2C(=O)C(=O)N([C@H](CCCN(C)Cc3ccccc3)CNCc3ccccc3)C[C@@H]2C(C)C)cc1	-5	9.3µM*	·	3.7µM*	·	6
SMILES	Shiga inhibitor	Pf growth 48h	HCV inhibitor	Pf growth 96h	HCMV antiviral	Cycloheximide cs
NC(=O)C1CCN(Cc2cccc(OCc3ccccc3)c2)CC1	5	-19%	-19%	0%	-17	0
C[C@H]1Cn2cnc(C(=O)N3CCN(C(=O)OC(C)(C)C)CC3)c2C(=O)N1	·	·	·	·	-13	·
COCCCN1C(=O)C(CC(=O)NCc2cccc3ccccc23)CC(C(=O)N(C(C)C)C(C)C)=C1C (stereo not given)	·	·	·	·	14	·
COc1ccc(/C=N/N2CCOCC2)cc1OCc1ccccc1	16	22%	1%	8%	?	9
O=[N+]([O-])c1ccc(-c2nc(C(Cl)Cl)c3ccccc3n2)cc1	14	?	2µM*	?	-102*	-2
Cc1ccc(S(=O)(=O)/N=C(/NC(=S)Nc2ccccc2)c2ccccc2)cc1	73*	·	-2%	417%	162	30*
COc1cccc(-c2c(C(=O)N/N=C/c3ccoc3)nnn2-c2nonc2N)c1	2	?	10%	?	17	-3
CC(O)CSc1nc2c(c(=O)[nH]c(=O)n2C)n1CC(O)COc1ccccc1 (stereo not given)	-10	5%	14%	33%	-94*	-5
N#CCCn1cc(C=O)c(-c2cccs2)n1	-37	5%	11%	35%	-22	-1
OC(CNCc1cccc(Cl)c1)c1ccccc1 (stereo not given)	-5	2.1µM*	14%	8%	24	5
Cc1ccccc1C(=O)Nn1cnc2ccccc2c1=O	50*	225%	19%	?	43	33*
CC(=O)Oc1ccc(C23CC4CC(CC(C4)C2)C3)cc1C(=O)O	37*	3%	·	9%	·	-3
CCCCN(C(=O)Cc1ccc([N+](=O)[O-])cc1)C(C(=O)Nc1c(C)cccc1C)C(=O)c1ccc(OC)cc1 (stereo not given)	·	·	·	·	-29	·
C#Cc1ccc([C@@H]2C=C(C(=O)N3CCN(Cc4ccc5c(c4)OCO5)CC3)O[C@H](OCC)[C@H]2CCCO)cc1	-5	-79%	?	-20%	-34	1
COc1ccc(/C=C/C(=O)NC(=S)N2CCN(c3ccccc3OC)CC2)cc1	22	-11%	-13%	-24%	77	20*
COc1ccc2c(c1)c(/C=N/Nc1nc3ccccc3[nH]1)c(C)n2C	36	1.5µM*	?	1.7µM*	-101*	7
CNC(=O)c1ccc(NC(=O)c2ccc3c(=O)n4c(nc3c2)CCC4)cc1	·	-3%	9%	?	0	·
O=C(CCc1nnc(C2(c3ccc(Cl)cc3)CCC2)o1)NC1CC1	-2	10µM*	17%	-60%	2	14*
CCOC(=O)N1CCC(NC(=O)CSCc2nc(-c3cccc(OC)c3)oc2C)CC1	1	-22%	?	?	-93*	-3
Cc1ccccc1NC(=O)C1(NC(=O)c2cccc(N3C(=O)CSC3c3ccccc3)c2)CCCCC1 (stereo not given)	-16	12µM*	-25%	?	20	-1
